Where a name gives a salt, the structure may show the parent alone.
System: MOLM14
Experiment: cell viability relative to vehicle control; higher = less cytotoxic
Settings: 10 µM; SRSF2 genotype: SRSF2 wt/wt
Procedure, shortened: (§1)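 Mutant clones made by CRISPR editing and their isogenic wild-type counterparts, from four leukaemia lines, were exposed to a single 10 µM dose of each library compound for 48 h. The supernatant was then removed and CellTiter-Glo luminescence was read. Viability was reported as percent of the on-plate vehicle control.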

| SMILES | cell viability [%] |
| --- | --- |
| CCCCCCCC(=O)CCc1ccc(O)c(OC)c1 [6-Paradol] | 104 |
| CNC(=C[N+](=O)[O-])NCCSCc1ccc(CN(C)C)o1 [Ranitidine Hydrochloride] | 103 |
| CC(C)(C)NC[C@H](O)COc1nsnc1N1CCOCC1 [Timolol Maleate] | 103 |
| O=C(O)CCN1C(=O)/C(=C/c2ccc(-c3ccc([N+](=O)[O-])cc3)o2)SC1=S | 101 |
| C[C@]12CC[C@@H]3c4ccc(O)cc4C[C@@H](CCCCCCCCC[S+]([O-])CCCC(F)(F)C(F)(F)F)[C@H]3[C@@H]1CC[C@@H]2O (some centres not stated) [Fulvestrant (Faslodex)] | 89.1 |
| OC[C@@H](O)[C@@H](O[C@@H]1O[C@H](CO)[C@H](O)[C@H](O)[C@H]1O)[C@H](O)[C@@H](O)CO [Lactitol] | 101 |
| CC(C)N(CCCNC(=O)Nc1ccc(C(C)(C)C)cc1)C[C@H]1O[C@@H](n2ccc3c(N)ncnc32)[C@H](O)[C@@H]1O | 92 |
| c1ccc2[nH]c(-c3cscn3)nc2c1 [Thiabendazole] | 99 |
| CN1[C@@H]2CC[C@H]1C[C@@H](OC(c1ccccc1)c1ccccc1)C2 [Benztropine mesylate] | 100 |

System: OCI-AML2
Experiment: as above
Settings: 10 µM; SRSF2 genotype: P95H/wt
Procedure, shortened: as §1

| SMILES | cell viability [%] |
| --- | --- |
| CCCSc1nc(N[C@@H]2C[C@H]2c2ccc(F)c(F)c2)c2nnn([C@@H]3C[C@H](OCCO)[C@@H](O)[C@H]3O)c2n1 [Ticagrelor] | 71.5 |
| O=[N+]([O-])c1cn2c(n1)OC[C@@H](OCc1ccc(OC(F)(F)F)cc1)C2 | 98.9 |
| Cn1cncc1[C@@](N)(c1ccc(Cl)cc1)c1ccc2c(c1)c(-c1cccc(Cl)c1)cc(=O)n2C [Tipifarnib (Zarnestra)] | 19.9 |
| CCN1CCN(C(=O)N[C@@H](C(=O)N[C@@H]2C(=O)N3C(C(=O)O)=C(CSc4nnnn4C)CS[C@H]23)c2ccc(O)cc2)C(=O)C1=O [Cefoperazone (Cefobid)] | 100 |
| C[C@]1(O)C[C@@H](c2nc(-c3ccc4ccc(-c5ccccc5)nc4c3)c3c(N)nccn32)C1 [OSI-906 (Linsitinib)] | 29.6 |
| O=c1c(O)c(-c2ccc(O)c(O)c2)oc2cc(O)ccc12 [Fisetin (Fustel)] | 102 |
| CC1(C)[C@@H](O)CC[C@]2(C)[C@H]3C(=O)C=C4[C@@H]5C[C@@](C)(C(=O)O)CC[C@]5(C)CC[C@@]4(C)[C@]3(C)CC[C@@H]12 [Enoxolone (Glycyrrhetin)] | 110 |
| OCCN1C[C@H](O)[C@@H](O)[C@H](O)[C@H]1CO [Miglitol (Glyset)] | 107 |
| CC(OC(=O)OC1CCCCC1)OC(=O)C1=C(CSc2nnnn2CCN(C)C)CS[C@@H]2[C@H](NC(=O)Cc3csc(N)n3)C(=O)N12 (some centres not stated) [Cefotiam Hexetil Hydrochloride] | 90 |
| COc1ccc(-c2nc(-c3cc(C(F)(F)F)cc(C(F)(F)F)c3)n(Cc3ccc(C(N)=O)cc3)c2-c2ccc(OC)cc2)cc1 [Apoptozole] | 69.4 |
| Nc1ncnc2c1nc(Br)n2[C@@H]1O[C@@H]2COP(=O)(O)O[C@H]2[C@H]1O [8-Bromo-cAMP] | 79.8 |
| Cc1noc(NS(=O)(=O)c2ccc(N)cc2)c1C [Sulfisoxazole] | 98.5 |
| COC(=O)c1ccccc1O [Methyl salicylate] | 94.3 |
| CC(C)C(NC(=O)c1ccc2ccccc2n1)C(=O)NC(CC(=O)O)C(=O)COc1c(F)cccc1F (configuration not stated) | 100 |
| O=C(O)c1ccco1 [2-Furoic acid] | 97.5 |
| c1cn2cc(-c3ccc4cn[nH]c4c3)nc(Nc3ccc(N4CCOCC4)cc3)c2n1 [Entospletinib (GS-9973)] | 92.5 |
| COc1cc(CO)cc(OC)c1O [4-Hydroxy-3,5-dimethoxybenzyl alcohol] | 108 |
| O=c1nc(N2CCOCC2)oc2c(-c3cccc4c3sc3ccccc34)cccc12 | 75.1 |
| N[C@@H](CS)C(=O)O [L-Cysteine HCl] | 89.1 |
| Cc1cc(C)c(CNC(=O)c2cc(-c3ccc(N4CCN(C)CC4)nc3)cc3c2c(C)cn3C(C)C)c(=O)[nH]1 | 70.6 |
| COc1ccc(C[C@@H]2c3cc(Oc4cc(C[C@@H]5c6cc(OC)c(OC)cc6CCN5C)ccc4O)c(OC)cc3CCN2C)cc1 [Neferine] | 102 |
| CNC[C@H](O)c1ccc(O)c(O)c1 [Epinephrine bitartrate (Adrenalinium)] | 102 |
| C=C(C)[C@@H]1CCC2=CC(=O)C[C@@H](C)[C@]2(C)C1 [Nootkatone] | 107 |

From the supplement of paper PMC10981050
